In PubChem BioAssay (NCI):
About 83,000 compounds went through this panel and 20% of them were active in at least one assay; those are over-represented in the sample as a whole.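 Negative percent growth values reflect cell death: -40 means 40% of the cells present at the start died, and -100 means all died.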 Unmarked numbers belong to inactive results. Calls of active or inactive are those of the source. The calls were made as follows: active = growth percent below 10; inactive = the rest.

What was measured:
Assay in all cases: NCI-60 one-dose screen, 48 h (100 = growth as untreated, 0 = no growth, -100 = all killed)
Conditions in all cases: 10 µM unless noted
HCT-15 colon = system: HCT-15 colon
HT29 colon = system: HT29 colon
SNB-75 CNS = system: SNB-75 CNS
SNB-19 CNS = system: SNB-19 CNS
U251 CNS = system: U251 CNS
PC-3 prostate = system: PC-3 prostate
UACC-62 melanoma = system: UACC-62 melanoma
LOX IMVI melanoma = system: LOX IMVI melanoma
SK-MEL-28 melanoma = system: SK-MEL-28 melanoma

| SMILES | growth (HCT-15 colon) | growth (HT29 colon) | growth (SNB-75 CNS) | growth (SNB-19 CNS) | growth (U251 CNS) | growth (PC-3 prostate) | growth (UACC-62 melanoma) | growth (LOX IMVI melanoma) | growth (SK-MEL-28 melanoma) |
| --- | --- | --- | --- | --- | --- | --- | --- | --- | --- |
| Clc1ccc2nc3nc4ccc[nH]c4cc3c2c1 | 69.3% | 83.8% | 88.8% | 89% | 82.8% | 75.1% | 80.4% | 91.9% | 111% |
| CSc1ccc(-c2n[nH]nc2-c2cc3ccccc3s2)cc1 | 28.7% | 37.8% | 44.5% | 55.7% | 32.6% | 56.7% | 47.5% | 34.9% | 59.5% |
| Clc1ccc2c(NCCCNc3nc(-n4ccnc4)nc4ccccc34)ccnc2c1 | 87% | 75.1% | 71.1% | 92.1% | 83.5% | 73.3% | 94.3% | 82.1% | 93.1% |
| CCCOc1ccc2nc(NC(=O)OC)[nH]c2c1 | 12.4% | 0.423% (active) | 46.1% | 34% | 12.7% | 19.7% | 22.3% | 24.4% | 66.5% |
| CN(C)c1ccc(NC(=O)c2ccc(/C=C/C(=O)c3ncc[nH]3)cc2)cc1 | 16.2% | 11.6% | 68.7% | 28.3% | 11.8% | 68.1% | 70.5% | 14.7% | 95.3% |
| CN(C)c1ccc(N=Nc2ccccn2)c(O)c1 | 31.6% | 24.1% | 42.7% | 18.6% | 11.7% | 33.8% | -28.3% (active) | 8.14% (active) | 32.8% |
| COc1cc(-c2nc3ccccc3[nH]2)ccc1OCC(=O)N=Nc1c(O)[nH]c2ccc(Cl)cc12 | 77.4% | -59% (active) | -88.4% (active) | -93.1% (active) | -95% (active) | -73% (active) | -64.3% (active) | -97.1% (active) | -65.4% (active) |
| Nc1n[nH]c2ccc([C@@H]3Nc4ccc5[nH]ncc5c4[C@H]4C5C=CC(C5)[C@@H]34)cc12 (stereo partly drawn) | 10.8% | 11.5% | -9.96% (active) | 27% | 18% | 13.8% | 37.5% | 9.79% (active) | 54.6% |
| O=C(Cc1ccc(/C=C/C(=O)c2ncc[nH]2)cc1)Nc1ccc(F)cc1 | 5.31% (active) | 3.91% (active) | 20.4% | 14.2% | 8.1% (active) | 32.9% | 40.5% | 2.77% (active) | 87.2% |
| CC(=O)Nc1ccc(S(=O)(=O)Nc2cccc(-c3nc(-c4ccc(NC(=O)c5cccnc5)cc4Cl)no3)c2)cc1 | 88.3% | 9.79% (active) | 27.6% | 37.7% | 29.7% | 25.8% | 37.4% | 40.2% | 50.6% |
| COc1ccc(/C=C2\Oc3cc(OCCCCN4CCCC4)ccc3C2=O)cc1 | 9.45% (active) | 6.71% (active) | 98.1% | 83.7% | 62.6% | 75.6% | 90.5% | -84.7% (active) | 107% |
| CN1CCN(c2nc(NCCCNc3ccnc4cc(Cl)ccc34)c3ccccc3n2)CC1 | 52.7% | 6.44% (active) | 79.6% | 45.4% | 2% (active) | 43.4% | -65.7% (active) | -43.8% (active) | -48.5% (active) |
| O=C1c2cc3c(cc2-c2c1c1ccc(F)cc1c(=O)n2CCCNCCO)OCO3 | -41.8% (active) | -74.3% (active) | -98.5% (active) | -21.9% (active) | -82.8% (active) | -41.9% (active) | -60.5% (active) | -88.3% (active) | -13.8% (active) |
| Cc1cc(N2CCCC2)nc(NC2CCCC(Nc3ccnc4cc(Cl)ccc34)C2)n1 (stereo not drawn) | -52% (active) | -70% (active) | -68.6% (active) | -20.3% (active) | -96.1% (active) | -58.1% (active) | -79.8% (active) | -94.2% (active) | -77.5% (active) |
| O=C(CCl)Oc1ccc(-c2ccccc2)c(Br)c1 | 110% | 109% | 95.6% | 107% | 102% | 97.2% | 99.6% | 97% | 107% |
| CCCCCCN(CCCCCC)CCC(O)c1ccc2ccccc2c1 (stereo not drawn) | 48.1% | 27.7% | 68.2% | 78.5% | 62.7% | 48.6% | 77.3% | 40.5% | 88.1% |
| NNCCc1ccc(NC(=O)CCCc2ccc(/C=C/C(=O)NO)cc2)cc1 | 80.1% | 66.4% | 53% | 58.5% | 22.1% | 53.9% | 43% | 44% | 73.2% |
| CCOc1cc2ncc(C#N)c(Nc3ccc(OCc4cccc(F)c4)c(Cl)c3)c2cc1NC(=O)CC1CCSS1 (stereo not drawn) | 66.4% | 17.6% | 102% | 81.5% | 55.9% | -42.7% (active) | 71.6% | -35.3% (active) | 34.9% |
| COc1ccc(SC2c3cc(OC)c(OC)cc3Oc3nc(N)c(C#N)c(N)c32)cc1 (stereo not drawn) | -62.2% (active) | -24.9% (active) | -65.2% (active) | -83% (active) | -98.6% (active) | -76.8% (active) | -75.1% (active) | -92.7% (active) | -70.1% (active) |
| OC(c1cc2cc(Cl)c(Cl)cc2c2cc(C(F)(F)F)ccc12)C1CCCCN1 (stereo not drawn) | -60.7% (active) | -73.6% (active) | -64% (active) | -64.1% (active) | -92.3% (active) | -84.8% (active) | -38.4% (active) | -88.2% (active) | -79.1% (active) |
| CC[C@]1(O)C[C@@H]2CN(CCc3c([nH]c4ccccc34)[C@@](C(=O)OC)(c3cc4c(cc3OC)N(C)[C@H]3[C@@](O)(C(N)=O)[C@H](O)[C@]5(CC)[C@@H]6C[C@@H]6CN6CC[C@]43[C@@H]65)C2)C1 | 11.9% | 2.2% (active) | 50.8% | 30.9% | 10.7% | 20.7% | 35.7% | 18.3% | 68.1% |
| CN(C)c1ccc(N=Nc2ccc(Br)cn2)c(O)c1 | 28.3% | 21.9% | 39.1% | 19.6% | 11.4% | 33.3% | -45.3% (active) | 6.61% (active) | 29.9% |
| COc1ccc(-c2cc(-c3ccc(Nc4ccnc5cc(Cl)ccc45)cc3)nc(N3CCOCC3)n2)cc1 | 20.7% | 8.19% (active) | -14.8% (active) | 28.2% | -37.7% (active) | 46.9% | 14.9% | -58.6% (active) | 5.53% (active) |
| O=C1C=C(OCC=C(Cl)Cl)C(=O)c2ccccc21 | 64.2% | 82.4% | 50.6% | 98.7% | 75.7% | 80.9% | 87% | 28.8% | 104% |
| Nc1n[nH]c2ccc([C@@H]3Nc4cc5c(cc4[C@H]4C6CCC(C6)[C@@H]34)C(=O)NC5)cc12 (stereo partly drawn) | 15.2% | 12% | 2.29% (active) | 28.2% | 18.1% | 16.8% | 38.9% | 18.2% | 59.2% |
| O=c1cc(CSc2nnc(SCc3cc(=O)oc4c3ccc3ccccc34)o2)c2ccc3ccccc3c2o1 | 104% | 97% | 93% | 107% | 97.2% | 89.9% | 99.6% | 88.7% | 109% |
| COc1cc(C(=O)Oc2ccccc2OC(=O)c2cc(OC)c(OC)c(OC)c2)cc(OC)c1OC | 99.4% | 110% | 95.3% | 97% | 104% | 88.8% | 103% | 94.9% | 120% |
